Measurements reported in PubChem BioAssay (NCI).
About 83,000 compounds went through this panel and 20% of them were active in at least one assay; those are over-represented in the sample as a whole.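 Step 1: grow cells in 96-well plates. Step 2: add test compound at a single concentration. Step 3: incubate 48 h. Step 4: record percent growth.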 Unmarked numbers belong to inactive results. The source made the active and inactive calls. How the source made its calls: active means growth percent below 10; inactive means the rest.

Columns and labels:
Test in all cases: NCI-60 one-dose screen, 48 h (100 = growth as untreated, 0 = no growth, -100 = all killed)
Conditions in all cases: 10 µM
[1] = system: SR leukemia
[2] = system: OVCAR-8 ovarian
[3] = system: OVCAR-5 ovarian
[4] = system: OVCAR-4 ovarian
[5] = system: SK-OV-3 ovarian
[6] = system: IGROV1 ovarian
[7] = system: OVCAR-3 ovarian
[8] = system: HS 578T breast
[9] = system: NCI/ADR-RES ovarian
[10] = system: T-47D breast
[11] = system: BT-549 breast
[12] = system: MDA-MB-435 melanoma
[13] = system: SW-620 colon
[14] = system: MCF7 breast
[15] = system: HCT-116 colon
[16] = system: HCC-2998 colon
[17] = system: KM12 colon

SMILES	growth [1]	growth [2]	growth [3]	growth [4]	growth [5]	growth [6]	growth [7]	growth [8]	growth [9]	growth [10]	growth [11]	growth [12]	growth [13]	growth [14]	growth [15]	growth [16]	growth [17]
CC1=CC2C(C(O)CC3(C)C2CC(C)C32OCOC23COCO3)C2(C)C/C(=C/O)C(=O)C=C12 (stereo not given)	-38.8% (active)	43.8%	63.2%	35.8%	48.5%	70.9%	10.8%	83.4%	17.3%	24.3%	51.2%	7.68% (active)	5.28% (active)	5.37% (active)	-70.2% (active)	35%	12%
Cc1ccc(C2=NN(c3ccc(S(C)(=O)=O)cc3)C(=O)CC2)cc1	4.47% (active)	31.8%	53.1%	60.8%	19.9%	59.2%	-14.7% (active)	-1.17% (active)	6.72% (active)	32.7%	11.3%	-61.2% (active)	8.58% (active)	16.2%	17.7%	47.2%	35%
COc1ccc(-c2nn(-c3cccc(Cl)c3)cc2-c2cc(-c3cccs3)[nH]c(=S)n2)cc1	32.6%	48.3%	83.1%	60.4%	83%	50.7%	57.8%	62.7%	47.4%	41.6%	46.7%	33.5%	61.4%	34.1%	20.4%	37.4%	27.5%
COc1cc2c3c(n(C4CCNCC4)c(=O)c2cc1OC)-c1cc2c(cc1C3=O)OCO2	-24.4% (active)	-43.1% (active)	-66.8% (active)	-23.4% (active)	-42.2% (active)	-57.1% (active)	-88.9% (active)	-48.5% (active)	-39.8% (active)	-51.1% (active)	-58% (active)	-44.1% (active)	-73.2% (active)	-53.8% (active)	-60.7% (active)	-95% (active)	-79.6% (active)
Fc1ccc2[nH]cc(-c3nc(-c4ccsc4)cs3)c2c1	86.2%	94.4%	107%	101%	80.5%	85.7%	99.8%	96.8%	80.8%	57%	96.9%	105%	94.8%	65.9%	91.5%	105%	101%
OC(CNc1ccnc2cc(Cl)ccc12)CNC1CCCCC1 (stereo not given)	23.1%	87.9%	87.4%	76%	85.1%	103%	89.4%	83.8%	90.7%	65.6%	70%	52.5%	92.9%	75.7%	68.9%	64.3%	83.5%
COc1ccc(-c2nn(-c3cccc(Cl)c3)cc2-c2c(C#N)c(=O)n3[nH]c(-c4ccc(C)cc4)nc3c2C#N)cc1	1.64% (active)	14.3%	87%	57.1%	55.7%	38.5%	97%	43.4%	51.2%	55.6%	43.4%	10.8%	-21% (active)	21.2%	9.86% (active)	52.2%	55.1%
CC[C@@H](C(=O)[C@H](C)[C@H](O)[C@@H](C)[C@H]1O[C@H]([C@@H](CC)C(=O)N(CC)CC)CC[C@H]1C)C1O[C@]2(C=C[C@@H](O)[C@]3(CC[C@@](C)([C@H]4CC[C@](O)(CC)[C@H](C)O4)O3)O2)[C@H](C)C[C@@H]1C (stereo not given in full)	55.5%	25.4%	32%	28.2%	20.8%	19.8%	14.3%	24.1%	5.44% (active)	17%	37.1%	26.3%	18.5%	10.4%	10.8%	22.1%	29.6%
Cc1[nH]c2ccccc2c1/C=N/Nc1ncnc2sc3c(c12)CCN(CC(=O)OC(C)(C)C)C3	23.4%	69%	130%	104%	108%	79.8%	83.1%	77.7%	66.1%	80.7%	81.4%	32.3%	60%	65.4%	40.8%	99.5%	76%
Cc1cn(-c2cccc(NC(=O)c3ccc(C)c(Nc4nccc(-c5cccnc5)n4)c3)c2)cn1	1.26% (active)	0.284% (active)	41.3%	-58.1% (active)	-54.2% (active)	-11.7% (active)	-33.7% (active)	-8.85% (active)	7.25% (active)	46%	-39.4% (active)	-27.8% (active)	20.2%	-24.6% (active)	-87.4% (active)	41.7%	-94.9% (active)
COc1ccc(C(=O)CSc2nc(-c3cc(OC)ccc3OC)cc(-c3ccc(OC)cc3)c2C#N)cc1	90.1%	105%	85.8%	98.1%	87.1%	102%	97%	103%	45.1%	85.7%	89.9%	100%	110%	101%	94%	108%	92.1%
CCCCC1(O)CCCCC1	92.6%	104%	112%	115%	112%	114%	106%	98.1%	107%	91.5%	95.5%	106%	102%	101%	102%	103%	96.8%
COc1ccccc1-n1c(-c2csc(NC(C)=O)n2)n[nH]c1=S	82.8%	104%	119%	103%	103%	97.8%	117%	105%	96.2%	104%	94.7%	85.3%	105%	97.5%	100%	101%	104%
C=C(C)[C@@H]1CC[C@]2(COCCC#N)CC[C@]3(C)[C@H](CC[C@@H]4[C@@]5(C)Cc6c([nH]c7ccccc67)C(C)(C)[C@@H]5CC[C@]43C)[C@@H]12	94.7%	107%	89.3%	88.5%	100%	105%	93.9%	90.6%	98.1%	81.8%	95.3%	95.8%	92.6%	81.1%	82%	104%	95.8%
COCCn1cc(-c2nc(-c3cccnc3)cs2)c2cc(F)ccc21	63.5%	102%	92.7%	95.6%	7.36% (active)	110%	94.1%	98.6%	86%	87.7%	93%	79.9%	99.4%	102%	102%	102%	69.4%
